Measured values published in PubChem BioAssay AID588466 (NMMLSC, 2011).
Among all 2,100 compounds or so, about 30 (1%) were called active.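 Rule for the calls: active = compounds whose mean binding response over two repeats is below 75% of the DMSO control; inactive = the rest.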 These entries were drawn from the full list.

target: Desmoglein-3 (Homo sapiens) (UniProt P32926); test: blockers of pemphigus antibody–desmoglein-3 interaction – biochemical, cherry pick 1, bead-based, flow cytometry, confirmation (AID 588466); settings: Protein G beads with DSG3, scFv-GFP binding, at 10 µM, active compounds read low;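 note: 100% = 2% DMSO vehicle and 0% = excess soluble DSG3 blocking control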
Sequence (P32926 whole entry, looked up): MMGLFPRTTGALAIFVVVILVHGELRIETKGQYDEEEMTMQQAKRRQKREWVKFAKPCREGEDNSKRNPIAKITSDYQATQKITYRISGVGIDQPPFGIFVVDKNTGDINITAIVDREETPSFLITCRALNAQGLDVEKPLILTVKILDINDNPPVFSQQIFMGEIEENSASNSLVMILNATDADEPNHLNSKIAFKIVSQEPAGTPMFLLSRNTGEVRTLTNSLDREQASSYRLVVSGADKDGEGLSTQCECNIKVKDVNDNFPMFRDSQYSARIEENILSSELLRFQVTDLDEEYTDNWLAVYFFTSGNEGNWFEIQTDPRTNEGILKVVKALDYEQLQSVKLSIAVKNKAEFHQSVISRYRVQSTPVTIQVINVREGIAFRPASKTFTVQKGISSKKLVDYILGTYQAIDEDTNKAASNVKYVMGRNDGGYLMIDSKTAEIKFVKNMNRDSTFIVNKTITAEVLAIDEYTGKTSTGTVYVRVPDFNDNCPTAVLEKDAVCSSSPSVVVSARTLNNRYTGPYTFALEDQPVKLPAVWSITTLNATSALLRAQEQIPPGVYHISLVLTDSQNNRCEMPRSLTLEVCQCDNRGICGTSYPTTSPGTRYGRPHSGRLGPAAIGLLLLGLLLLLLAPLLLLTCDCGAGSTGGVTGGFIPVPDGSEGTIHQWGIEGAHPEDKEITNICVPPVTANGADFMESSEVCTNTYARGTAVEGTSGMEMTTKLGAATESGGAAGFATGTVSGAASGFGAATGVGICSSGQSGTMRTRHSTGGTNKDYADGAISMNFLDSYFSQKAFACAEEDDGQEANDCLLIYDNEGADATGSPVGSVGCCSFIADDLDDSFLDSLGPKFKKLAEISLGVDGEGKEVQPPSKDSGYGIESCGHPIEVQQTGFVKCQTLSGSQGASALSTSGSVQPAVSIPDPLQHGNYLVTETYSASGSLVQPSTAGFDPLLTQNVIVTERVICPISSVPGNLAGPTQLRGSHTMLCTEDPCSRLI

Binding response (% of DMSO), inactive:
Cc1ccc(NS(=O)(=O)c2c(C)[nH]c(C)c2C(=O)N2CCCCC2)c(Br)c1 101%
COc1ccc(CN(CCN(C)C)Cc2ccccc2)c(OC)c1 101%
CCCCCC(=O)N1C[C@@H](O)[C@H](n2cc(-c3ccc(F)cc3)nn2)C[C@@H]1c1ccc(OC)cc1 99.7%
CN(c1ccc(C(=O)NC2CC3CCC2C3)cc1)S(C)(=O)=O (configuration not stated) 101%
Cc1ccc(/C=N/N2CCN(c3ccc(Cl)cc3)CC2)o1 101%
COc1ccc(C2=Nn3c(nnc3-c3ccccc3Cl)SC2)cc1OC1CCOC1 (configuration not stated) 91.3%
Cc1cnc(NS(=O)(=O)c2ccccc2)c(C)n1 98.8%
CCOC(=O)c1cccc(NC(=O)c2ccc3c(c2)C(=O)N(CC2CCCO2)C3=O)c1 (configuration not stated) 103%
CN(C)S(=O)(=O)c1cccc(NC(=O)COC(=O)c2cc3ccccc3oc2=O)c1 90.6%
COc1ccc(S(=O)(=O)N2CCCCCC2)cc1NC(=O)CCNC(=O)c1ccc(Cl)cc1 107%
C=CCn1c(O)c(C2=c3ccccc3=NC2=O)s/c1=N/c1nccs1 71.7%
COc1ccc(C(=O)NCc2ccc(C)cc2)cc1S(=O)(=O)N1CCCC1 105%
COc1ccc(Br)c(C(=O)Nc2cccc(S(=O)(=O)N3CCOCC3)c2)c1 98.5%
CC(=O)c1cccc(N(C(=O)CNC(=O)c2cccs2)C(C(=O)NCC2CCCO2)c2ccccc2)c1 (configuration not stated) 102%
O=C(Nc1ccc(N2CCN(C(=O)c3ccccc3)CC2)cc1)c1cc2ccccc2o1 93.8%
Cc1nc(SCc2nc3c([N+](=O)[O-])cccc3[nH]2)c2oc3ccccc3c2n1 108%
Cc1ccc(C)c(N2CCN(C(=O)Cc3cn(C)c4ccccc34)CC2)c1 104%
O=C(CNC(=O)c1ccc(Br)cc1)N=Nc1c(O)[nH]c2ccc([N+](=O)[O-])cc12 100%
CCN(CC)c1ccc(/C=N/N2C(=O)c3ccccc3C2=O)cc1 102%
COC(=O)c1ccc(N(C(=O)CNC(=O)c2ccco2)C(C(=O)NCC2CCCO2)c2ccc(OC)c(OC)c2)cc1 (configuration not stated) 104%
Nc1cccc(C(=O)c2ccccc2C(=O)O)c1 98.2%
CC(=O)c1ccc(OCC(O)CN2CC(C)OC(C)C2)cc1 (configuration not stated) 104%
COC(=O)[C@]1(C)N[C@H](CN(C)C(=O)Nc2ccc(OC)cc2)[C@@H]2C(=O)N(C)C(=O)[C@@H]21 95.3%
O=C1c2ccc(-c3ccc(F)cc3OCc3ccccc3)cc2S(=O)(=O)c2cccc(C(=O)N3CCN(c4ncc(Br)cn4)CC3)c21 84.2%
CCOc1c(Br)cc(C(=O)Nc2cccc(S(=O)(=O)N3CCOCC3)c2)cc1OC 102%
COc1ccc(C)cc1NS(=O)(=O)c1ccc2c(c1)CCN2C(C)=O 99.4%
CCCN(CCC)CCNC(=O)Cn1cnc2sc(C)c(S(=O)(=O)N3CCOCC3)c2c1=O 99.3%
CCOc1ccc(NC(=O)c2nc(SCC)ncc2Cl)cc1 101%
NNc1nc2c(-c3ccc(Cl)cc3)nnn2c2ccccc12 91.9%
C=CCNc1nc(-c2cccc(OC)c2O)nc2ccccc12 92.4%
CC1C(=O)N2CCCc3cc(S(=O)(=O)N4CCC(C(N)=O)CC4)cc1c32 (configuration not stated) 104%
CSCC[C@H](NC(=O)C1CCN(S(=O)(=O)c2ccc(C)cc2)CC1)C(=O)NCc1ccco1 106%
Cc1ccc(N2CCN(S(=O)(=O)c3nnc(NC(=O)c4ccccc4)s3)CC2)cc1 98.7%
CC(=O)c1ccc(NC(=O)Cn2cnc(S(=O)(=O)N3CCc4ccccc43)c2)cc1 94.8%
COc1ccc(NC(=O)NN2CCN(C)CC2)c(OC)c1 99.8%
COc1cccc(C(=O)NCCn2ccc3ccccc32)c1 112%
CCN(CC)CCn1c2c(c(SCC(=O)Nc3ccc(C)c(F)c3)nc1=O)CCC2 103%
O=C(CSc1n[nH]c(-c2ccco2)n1)Nc1ccccc1Cl 101%
O=C(c1cc(S(=O)(=O)N2CCOCC2)ccc1F)N1CCCc2ccccc21 104%
CCOc1cccc(C(=O)Nc2ccc(N3CCN(S(C)(=O)=O)CC3)cc2)c1 90.8%
CC(=O)c1c(C)[nH]c(C(=O)NCc2ccc(Cl)cc2)c1C 105%
Cc1cnc(C(=O)N2CCN(S(=O)(=O)c3cc(C(F)(F)F)cc(C(F)(F)F)c3)CC2)cn1 110%
Cc1nc2scc(C)n2c(=O)c1S(=O)(=O)NCc1ccc(F)cc1 107%
O=C(NCCCN1CCOCC1)c1cc(-c2cccc(Br)c2)nc2ccccc12 102%
CCc1ccc(Cn2nnc(C(=O)Nc3ccc(OC)cc3OC)c2N)cc1 96.2%
CCOC(=O)c1ccc(-c2nnc(-c3ccc(Cl)cc3Cl)o2)cc1 100%
O=C(Nc1nc(-c2ccccc2)c(-c2ccccc2)s1)c1ccc(S(=O)(=O)N2CCCCC2)cc1 96.3%
COC(=O)c1ccc(NC(=O)COc2ccc3c(c2)OCO3)cc1 102%
COc1ccc(-c2cc(=O)oc3cc(OCC(=O)Nc4ccccn4)ccc23)cc1 88.2%
CCOC(=O)C1=C(O)/C(=C/c2ccc(-c3ccccc3C(=O)O)o2)SC1=Nc1ccc(C)cc1 108%
CCN1CCN(c2ccc(S(=O)(=O)N3CCOCC3)cc2NC(=O)CCSC)CC1 105%
Cc1nc(N)sc1-c1csc(Nc2ncccn2)n1 95.9%
NC(=O)CC(NC(=O)Cc1cccc2ccccc12)c1ccc(NCCOc2ccccc2)c([N+](=O)[O-])c1 (configuration not stated) 104%
CC(=O)c1ccc(NC(=O)Cn2cnc(S(=O)(=O)N3CCC(C)CC3)c2)cc1 98.2%
Cc1nnc(NC(=O)c2ccc(-c3ccc(Cl)cc3)o2)s1 104%
CNC(=O)CN1C(=O)NC(c2ccccc2)(c2ccccc2)C1=O 100%
COc1cccc(C(=O)Nc2cc(-c3cn4cccnc4n3)ccc2C)c1 102%
